In PubChem BioAssay (EPA / NIEHS):
Where “and” joins values, the source holds several entries; their conditions need not be identical. Equal entries are not always repeated. Some compounds were tested as several samples or in several runs, with calls that do not always agree. Calls of active or inactive are those of the source. The calls were made as follows: active = hit-call score of the fitted dose curve at least 0.9, where 1 is the maximum; inactive = score below 0.9.

Read-out: Vascular endothelial growth factor receptor 2 (Homo sapiens) (UniProt P35968)
Experiment: BSK_4H_VEGFRII: BioMAP Diversity Plus: 4H Assay for Vascular endothelial growth factor receptor 2 (VEGFR2) Biomarker Activity (AID 2283031)
Settings: primary human endothelial cells (HUVEC); actives raise or lower the signal
Experimental: BSK_4H is a cell-based, multiplexed-readout assay that uses umbilical vein endothelium, a human vascular primary cell, with measurements taken at 24 hours after chemical dosing in a 96-well plate.BSK_4H_VEGFRII is an assay component measured in the BSK_4H assay. It measures VEGFRII antibody related to regulation of gene expression using ELISA technology.Data from the assay component BSK_4H_VEGFRII was analyzed into 1 assay endpoint. This assay endpoint, BSK_4H_VEGFRII, was analyzed with bidirectional fitting relative to DMSO as the negative control and baseline of activity. Using a type of binding reporter, gain or loss-of-signal activity can be used to understand changes in the signaling as they relate to the gene KDR. Furthermore, this assay endpoint can be referred to as a primary readout, because this assay has produced multiple assay endpoints where this one serves a signaling function. To generalize the intended target to other relatable targets, this assay endpoint is annotated to the kinase intended target family, where the subfamily is receptor tyrosine kinase.
The levels of cell surface (or secreted, indicated by the prefix "s") biomarker endpoints were measured by ELISA. Overt cytotoxicity to cells in confluent adherent cultures (all systems other than the BT system) was assessed by measuring total protein levels using sulforhodamine B (SRB) staining in parallel cultures at the time of biomarker measurements, indicated as SRB endpoints. For proliferation assays for adherent cell types, individual cell types are cultured at sub-confluence and relative cell numbers quantified by SRB staining at time points optimized for each system (48 h: 3C and CASM3C systems; 72 h: BT and HDF3CGF systems; 96 h: SAg system). SRB was performed by staining cells with 0.1% SRB after fixation with 10% TCA and reading wells at 560 nm.Viability and proliferation of PBMC (T cells) was quantified by Alamar Blue reduction for the SAg and BT systems. For PBMC viability (referred to as PBMC Cytotoxicity within the assay endpoint names), cells were plated (75,000/well in a 96-well plate) and then chemical samples added for 1 h before addition of activators, SEB and TSST-1 (20 ng/mL final concentration each). Cells were incubated for 90 h. Then, Alamar Blue (20 uL/well) (Invitrogen, Cat DAL1100) was added for 6 h, and the plates were read with a fluorescence microplate reader at 546/580 nm (excitation/emission). For PBMC proliferation, cells were plated and activated as above but incubated for only 16 h prior to addition of Alamar Blue. Plates were read after 6 h.

outcome, inactive:
Cc1ccc(C(=O)c2ccccc2)cc1
CCCCCCCCCCCCOS(=O)(=O)O
COCN(COC)c1nc(N(COC)COC)nc(N(COC)COC)n1
O=C(CC(=O)C(F)(F)C(F)(F)C(F)(F)F)c1cccs1
Oc1cc2ccccc2cc1O
O=C1c2ccc(O)c(O)c2C(=O)c2c(O)ccc(O)c21
O=C(CCCN1CCC(O)(c2ccc(Cl)cc2)CC1)c1ccc(F)cc1
O=C(c1ccccc1)c1ccccc1
C[C@]12CC[C@@H]3c4ccc(O)cc4CC[C@H]3[C@@H]1C[C@@H](O)[C@@H]2O
CC1=NN(c2ccccc2)C(=O)C1
O=C(O)C(F)(F)OC(F)(F)C(F)(F)OC(F)(F)C(F)(F)OC(F)(F)C(F)(F)C(F)(F)C(F)(F)F
CC[N+](CC)(CC)Cc1ccccc1
O=P(O)(O)CCC(F)(F)C(F)(F)C(F)(F)C(F)(F)C(F)(F)C(F)(F)F
CN(C)CCOC(c1ccccc1)c1ccccc1
C=CC(=O)OCCC(F)(F)C(F)(F)C(F)(F)C(F)(F)C(F)(F)C(F)(F)C(F)(F)C(F)(F)F
N=C(N)c1ccc(OCCCCCOc2ccc(C(=N)N)cc2)cc1
O=S(=O)(O)C(F)(F)C(F)(F)C(F)(F)C(F)(F)C(F)(F)C(F)(F)C(F)(F)C(F)(F)C(F)(F)C(F)(F)F
COC1=CC(=O)C[C@@H](C)[C@]12Oc1c(Cl)c(OC)cc(OC)c1C2=O
Cc1cccc2c1ccc1ccccc12
CCCCCc1ccc(O)cc1
CN(Cc1cnc2nc(N)nc(N)c2n1)c1ccc(C(=O)N[C@@H](CCC(=O)O)C(=O)O)cc1
Cc1ccc(N=Nc2c(O)ccc3ccccc23)c(C)c1
CN(CCO)S(=O)(=O)C(F)(F)C(F)(F)C(F)(F)C(F)(F)C(F)(F)C(F)(F)C(F)(F)C(F)(F)F
OCC(CO)(CBr)CBr
O=C(NCc1ncc(C(F)(F)F)cc1Cl)c1c(Cl)cccc1Cl
CC(C)(C)c1ccc(O)c(O)c1
CCOC(=O)CN[C@@H](C(=O)N1CC[C@H]1C(=O)NCc1ccc(/C(N)=N/O)cc1)C1CCCCC1
Clc1ccc(Nc2nnc(Cc3ccncc3)c3ccccc23)cc1
CS(=O)(=O)c1ccc([C@@H](CC2CCCC2)C(=O)Nc2cnccn2)cc1Cl
CCCCC=O
CCCCCCCCCCCCCCC
OCC(F)(F)C(F)(F)C(F)(F)C(F)(F)C(F)(F)C(F)(F)C(F)(F)C(F)(F)C(F)(F)C(F)(F)C(F)(F)F

AC50, active:
CN(C)c1ccc(C(=C2C=CC(=[N+](C)C)C=C2)c2ccccc2)cc1 0.0249 µM
O=C(CC(=O)C(F)(F)C(F)(F)C(F)(F)F)c1cccs1 8.16 µM
O=C(O)C(F)(F)OC(F)(F)C(F)(F)OC(F)(F)C(F)(F)OC(F)(F)C(F)(F)C(F)(F)C(F)(F)F 47.7 µM
O=C1OC2(c3ccccc31)c1cc(I)c(O)c(I)c1Oc1c2cc(I)c(O)c1I 3.36 µM
Oc1c(Cl)cc(Cl)cc1Sc1cc(Cl)cc(Cl)c1O 5.09 µM and 4.99 µM
C=COC(=O)C(C)(C)CCCCCC 25.6 µM
C=CC(C)(CCC=C(C)C)OC(C)=O (stereo not given) 31.5 µM
NC(=NCCCCCCN=C(N)/N=C(\N)Nc1ccc(Cl)cc1)/N=C(\N)Nc1ccc(Cl)cc1 4.47 µM
